PubChem BioAssay
“And” between values parts separate entries of the source, which are not always exact repeats. Equal entries are not always repeated. Inconclusive results are not listed. The source holds several records for some structures; these can differ, active in one and inactive in another. The source made the active and inactive calls. Unless noted, how the calls were made is not given here.

Assays:
[1] = yeast TOR pathway RPL19A-GFP modulators, primary screen, cell-based, S. cerevisiae, multiplex flow cytometry (AID 1862; in the data active means percent of DMSO control GFP below about 86%;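 further: lower values mimic rapamycin by blocking the RPL19A rise seen in DMSO cells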); conditions: S. cerevisiae RPL19A-GFP strain, flow cytometry fluorescence, 3 h; at 10 µM; stronger effect = lower value
[2] = modulators of MEP2-GFP levels in yeast, primary screen, S. cerevisiae, multiplex flow cytometry (AID 1867;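 active means GFP response, as percent of the DMSO control, above the screen-wide mean plus 3 SD, about 139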;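 further: median GFP channel fluorescence of barcode-gated MEP2-GFP cells measured by flow cytometry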); conditions: S. cerevisiae MEP2-GFP strain, 3 h, at 10 µM, stronger effect = higher value
[3] = modulators of CIT2-GFP expression in yeast, primary screen, S. cerevisiae, GFP fusion, multiplex flow cytometry (AID 1870;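 active means percent response above a set limit, the screen-wide mean plus 3 SD, cut at about 130% in these data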;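 further: barcoded CIT2-GFP strain pooled with four other GFP strains with rapamycin as positive control; median GFP fluorescence per well over plate mean of DMSO wells so 100% = DMSO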); conditions: 3 h, at 10 µM, stronger effect = higher value
[4] = modulators of LAP4-GFP expression in yeast, primary screen, S. cerevisiae, multiplex flow cytometry (AID 1873;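 active means GFP signal, as percent of the solvent control, above the screen mean plus 3 SD, about 149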); conditions: 3 h, at 10 µM, stronger effect = higher value
[5] = modulators of AGP1-GFP expression in yeast TOR pathway, primary screen, cell-based, multiplex flow cytometry, S. cerevisiae (AID 1887;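 active means GFP signal above the screen-wide mean plus 3 SD, that is over about 124.5% of the solvent control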;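 further: AGP1-GFP fusion strain of S. cerevisiae within a five-strain barcoded multiplex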); conditions: 3 h, at 10 µM, stronger effect = higher value
[6] = inhibitors of CD8+ T cell-vesicle binding, pilot screen, LFA-1/ICAM-1 modulator project, MLPCN validation set, flow cytometry (AID 2523;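 active means response below a set limit, under 55% cells CD8-positive and vesicle-bound, and CD8 cells' 90th-percentile brightness under 279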;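 on vesicle binding response: mean PE anti-B7-1 fluorescence of CD8+ cells relative to row control; 100% = QL9-loaded vesicles with DMSO vehicle in the same plate row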); conditions: 2C mouse CD8+ T cells, at 7 µM, stronger effect = lower value; double positive events: measured here: CD8+/vesicle+ event percentage
[7] = target: Integrin beta-1 (Homo sapiens) + Integrin alpha-4 (Homo sapiens) (UniProt P13612+P05556); test: inhibition of HUTS-21 binding to VLA-4, pilot screen, VLA-4 allosteric modulator project, U937 cells, HUTS-21 mAb, flow cytometry, validation set (AID 2674;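 active means inhibition above 50%, about 3 SD of the validation set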;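 further: antibody binding induced by the VLA-4 ligand LDV present at three times its Kd; 0% = LDV ligand with antibody and no compound and 100% = antibody without LDV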); conditions: HUTS-21 LIBS mAb binding, at 6.7 µM, stronger effect = higher value
[8] = superoxide lowering in aged yeast cells, pilot screen, validation compound set (AID 2706;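 active means superoxide response below 65% of plate, a cut near 3 SD across the whole screen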;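 further: yeast exposed to compound for one week at 30 degrees C before staining; 100% = mean of all compound wells on the same plate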); conditions: S. cerevisiae aging, superoxide DHE fluorescence; at 10 µM; stronger effect = lower value
[9] = target: Beta-adrenergic receptor kinase 1 (Homo sapiens) (UniProt P25098); test: GRK2 binders displacing RNA aptamer, biochemical, validation, human GRK2, bead flow cytometry (AID 488806;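 active means aptamer binding inhibition above 30%, about 3 SD of noise from non-fluorescent compounds; inactive means inhibition at or below 30%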); conditions: bead-bound GRK2, FAM-aptamer displacement, at 10 µM, stronger effect = higher value
[10] = target: Beta-2 adrenergic receptor (Homo sapiens) (UniProt P07550); test: beta2AR agonists driving receptor internalization, pilot screen, cell-based, FAP fluorogen, flow cytometry, validation set (AID 504459;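 active means percent response above 42, roughly 3 SD of non-fluorescent test compounds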;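 further: agonist-driven loss of surface beta2AR via internalization measured by FAP dye flow cytometry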); conditions: Am2.2-beta2AR cells, FAP surface receptor flow cytometry; at 10 µM; stronger effect = higher value
[11] = target: AP-2 complex subunit beta (Homo sapiens) (UniProt P63010); test: inhibitors of arrestin peptide binding to AP2, pilot screen, biochemical, validation set, GST-AP2 beads, flow cytometry (AID 504541;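 active means inhibition above 54%, about 3 SD of non-fluorescent compounds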;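 further: AP2 carries R879A mutation and is captured from E. coli lysate; bead-bound FITC arrestin peptide fluorescence measuring arrestin peptide binding to AP2; 0% = DMSO wells and 100% = excess unlabeled arrestin peptide control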); conditions: FITC arrestin peptide, at 10 µM, stronger effect = higher value
[12] = yeast V-ATPase proton transport modulators, S. cerevisiae, pHLuorin, HTS validation (AID 504600; in the data active means response above about 15%;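 further: plate controls were DMSO for no effect and reference compound for full effect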); conditions: S. cerevisiae pHLuorin cytosolic pH, at 10 µM, stronger effect = higher value
[13] = tested on: anti-desmoglein-3 scFv antibody binding to human DSG3; test: inhibitors of anti-DSG3 scFv binding to DSG3, pilot screen, biochemical, validation compound set, bead-based, flow cytometry (AID 588368;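 active means binding below the plate cutoff, the plate median minus 3 SD, with a reading above zero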;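 further: signal is the median channel fluorescence of bead-bound GFP antibody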); conditions: Protein G beads, DSG3-Fc, scFv-GFP binding, at 10 µM, stronger effect = lower value
[14] = tested on: Botulinum neurotoxin type F light chain protease (Clostridium botulinum); test: Botulinum neurotoxin type F light chain protease inhibition, multiplex microsphere flow cytometry, validation set (AID 588459); conditions: multiplex microsphere protease substrate cleavage assay, at 10 µM, stronger effect = higher value
[15] = target: Botulinum neurotoxin type A (Clostridium botulinum) (UniProt P0DPI0); test: BoNT/A light chain protease inhibitors, biochemical, multiplex microsphere flow cytometry, validation set (AID 588460); conditions: at 10 µM, stronger effect = higher value
[16] = target: Lethal factor (Bacillus anthracis) (UniProt P15917); test: Lethal factor protease inhibitors, Bacillus anthracis, multiplex microsphere cleavage assay, validation set (AID 588461); conditions: flow cytometry, at 10 µM, stronger effect = higher value
[17] = inhibitors of fungal efflux pumps CDR1, CDR2, MDR1, pilot screen, validation compound set, multiplex, phenotypic (AID 588506;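 active means efflux inhibition above 0.42, the validation set average plus 4 SD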;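 further: Nile Red retained in cells so higher fluorescence means more efflux inhibition; 0 = negative control wells and 1 = enniatin B 25 µM full block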); conditions: S. cerevisiae pump-expressing triplex, Nile Red efflux flow cytometry; at 10 µM; stronger effect = higher value
[18] = target: ATP-binding cassette sub-family B member 6 (Homo sapiens) (UniProt Q9NP58); test: ABCB6 transporter inhibitors, pilot screen, K562-ABCB6 cells, flow cytometry, validation set (AID 588550;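 active means inhibition above the screen-wide mean plus 3 SD, about 51%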;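 further: 0% = DMSO wells and 100% = benzethonium chloride 70 µM positive control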); conditions: K562-ABCB6 porphyrin accumulation, 1 h, at 10 µM, stronger effect = higher value
[19] = promoters of myeloid differentiation in arrested cells, primary screen, cell-based, GFP/MAC1 double positive, flow cytometry, validation set (AID 588685;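 active means differentiation response of at least 50%, scaled between solvent and reference control, from cells with both markers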;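 further: compound exposure lasts four days before antibody staining and flow analysis; 0% = DMSO wells and 100% = 5 µM fulvestrant positive control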); conditions: ER-HoxA9 marrow cells, stronger effect = higher value

Sequence of AP-2 complex subunit beta (Homo sapiens) (P63010 whole entry, looked up, one chain of several): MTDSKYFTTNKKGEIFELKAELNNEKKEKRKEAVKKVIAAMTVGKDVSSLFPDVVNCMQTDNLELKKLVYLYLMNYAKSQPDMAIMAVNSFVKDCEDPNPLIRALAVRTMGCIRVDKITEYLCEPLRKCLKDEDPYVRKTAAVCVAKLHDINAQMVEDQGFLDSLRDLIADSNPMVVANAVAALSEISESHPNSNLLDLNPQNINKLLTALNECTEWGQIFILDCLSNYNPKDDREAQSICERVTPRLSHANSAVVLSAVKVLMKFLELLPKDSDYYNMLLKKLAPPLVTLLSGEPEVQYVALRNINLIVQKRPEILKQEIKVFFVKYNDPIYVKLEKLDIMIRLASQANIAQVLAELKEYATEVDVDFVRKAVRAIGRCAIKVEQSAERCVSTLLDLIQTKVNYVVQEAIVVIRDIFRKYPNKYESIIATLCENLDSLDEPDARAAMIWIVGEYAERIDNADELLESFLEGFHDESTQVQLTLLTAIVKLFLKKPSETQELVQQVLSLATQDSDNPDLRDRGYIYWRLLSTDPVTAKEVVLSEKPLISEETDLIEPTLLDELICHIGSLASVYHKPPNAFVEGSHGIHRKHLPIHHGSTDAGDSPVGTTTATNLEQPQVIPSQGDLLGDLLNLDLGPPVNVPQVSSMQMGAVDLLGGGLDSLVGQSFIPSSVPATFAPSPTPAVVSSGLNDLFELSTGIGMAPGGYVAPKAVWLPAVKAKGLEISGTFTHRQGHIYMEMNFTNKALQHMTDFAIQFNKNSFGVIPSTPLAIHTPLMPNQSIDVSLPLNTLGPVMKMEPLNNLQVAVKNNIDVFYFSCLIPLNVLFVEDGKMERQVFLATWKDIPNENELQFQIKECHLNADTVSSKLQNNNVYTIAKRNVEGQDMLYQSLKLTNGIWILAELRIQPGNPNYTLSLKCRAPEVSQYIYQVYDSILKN
Sequence of ATP-binding cassette sub-family B member 6 (Homo sapiens) (Q9NP58 whole entry, looked up): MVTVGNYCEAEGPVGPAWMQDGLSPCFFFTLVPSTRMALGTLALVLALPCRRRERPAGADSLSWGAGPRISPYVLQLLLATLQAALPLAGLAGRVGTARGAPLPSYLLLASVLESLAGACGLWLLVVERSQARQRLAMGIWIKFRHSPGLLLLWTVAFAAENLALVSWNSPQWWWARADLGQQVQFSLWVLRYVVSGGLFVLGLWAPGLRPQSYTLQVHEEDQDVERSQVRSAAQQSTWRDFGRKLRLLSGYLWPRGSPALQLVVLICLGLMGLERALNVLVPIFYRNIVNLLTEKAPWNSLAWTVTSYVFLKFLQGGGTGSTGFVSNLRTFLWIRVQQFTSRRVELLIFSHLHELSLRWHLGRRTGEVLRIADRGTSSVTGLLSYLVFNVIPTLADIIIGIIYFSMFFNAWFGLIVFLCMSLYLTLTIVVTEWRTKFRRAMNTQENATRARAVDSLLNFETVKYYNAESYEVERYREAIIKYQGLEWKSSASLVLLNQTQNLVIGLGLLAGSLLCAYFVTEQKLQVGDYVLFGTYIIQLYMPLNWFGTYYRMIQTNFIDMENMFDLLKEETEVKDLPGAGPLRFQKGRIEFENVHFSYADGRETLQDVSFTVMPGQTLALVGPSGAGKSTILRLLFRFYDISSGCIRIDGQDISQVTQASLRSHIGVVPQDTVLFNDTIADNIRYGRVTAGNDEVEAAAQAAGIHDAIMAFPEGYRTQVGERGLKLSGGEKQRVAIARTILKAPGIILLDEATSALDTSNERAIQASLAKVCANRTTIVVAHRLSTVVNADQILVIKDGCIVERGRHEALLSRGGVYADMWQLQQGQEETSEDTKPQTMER
Sequence of Integrin beta-1 (Homo sapiens) + Integrin alpha-4 (Homo sapiens) (P05556 whole entry, looked up): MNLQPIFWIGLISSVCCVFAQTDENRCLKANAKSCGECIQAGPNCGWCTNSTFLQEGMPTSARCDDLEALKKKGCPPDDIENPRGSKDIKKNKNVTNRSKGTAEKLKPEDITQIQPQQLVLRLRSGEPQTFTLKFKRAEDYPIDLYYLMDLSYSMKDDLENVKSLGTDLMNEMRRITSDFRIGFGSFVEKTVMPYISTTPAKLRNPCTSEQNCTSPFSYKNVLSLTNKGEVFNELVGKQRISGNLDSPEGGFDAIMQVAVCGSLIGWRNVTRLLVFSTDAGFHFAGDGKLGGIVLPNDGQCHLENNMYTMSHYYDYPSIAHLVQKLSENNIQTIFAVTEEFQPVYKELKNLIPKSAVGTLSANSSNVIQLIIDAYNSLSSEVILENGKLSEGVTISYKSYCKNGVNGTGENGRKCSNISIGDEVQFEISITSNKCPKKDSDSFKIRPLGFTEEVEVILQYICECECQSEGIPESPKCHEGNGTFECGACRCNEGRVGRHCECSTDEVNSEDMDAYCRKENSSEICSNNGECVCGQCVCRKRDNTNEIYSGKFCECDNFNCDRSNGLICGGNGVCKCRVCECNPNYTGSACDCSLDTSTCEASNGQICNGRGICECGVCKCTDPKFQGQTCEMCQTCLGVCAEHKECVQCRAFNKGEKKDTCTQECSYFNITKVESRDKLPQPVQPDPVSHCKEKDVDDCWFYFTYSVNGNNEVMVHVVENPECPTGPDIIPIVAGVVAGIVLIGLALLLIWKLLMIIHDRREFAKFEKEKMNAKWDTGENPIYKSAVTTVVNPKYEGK
Sequence of Integrin beta-1 (Homo sapiens) + Integrin alpha-4 (Homo sapiens) (P13612 whole entry, looked up): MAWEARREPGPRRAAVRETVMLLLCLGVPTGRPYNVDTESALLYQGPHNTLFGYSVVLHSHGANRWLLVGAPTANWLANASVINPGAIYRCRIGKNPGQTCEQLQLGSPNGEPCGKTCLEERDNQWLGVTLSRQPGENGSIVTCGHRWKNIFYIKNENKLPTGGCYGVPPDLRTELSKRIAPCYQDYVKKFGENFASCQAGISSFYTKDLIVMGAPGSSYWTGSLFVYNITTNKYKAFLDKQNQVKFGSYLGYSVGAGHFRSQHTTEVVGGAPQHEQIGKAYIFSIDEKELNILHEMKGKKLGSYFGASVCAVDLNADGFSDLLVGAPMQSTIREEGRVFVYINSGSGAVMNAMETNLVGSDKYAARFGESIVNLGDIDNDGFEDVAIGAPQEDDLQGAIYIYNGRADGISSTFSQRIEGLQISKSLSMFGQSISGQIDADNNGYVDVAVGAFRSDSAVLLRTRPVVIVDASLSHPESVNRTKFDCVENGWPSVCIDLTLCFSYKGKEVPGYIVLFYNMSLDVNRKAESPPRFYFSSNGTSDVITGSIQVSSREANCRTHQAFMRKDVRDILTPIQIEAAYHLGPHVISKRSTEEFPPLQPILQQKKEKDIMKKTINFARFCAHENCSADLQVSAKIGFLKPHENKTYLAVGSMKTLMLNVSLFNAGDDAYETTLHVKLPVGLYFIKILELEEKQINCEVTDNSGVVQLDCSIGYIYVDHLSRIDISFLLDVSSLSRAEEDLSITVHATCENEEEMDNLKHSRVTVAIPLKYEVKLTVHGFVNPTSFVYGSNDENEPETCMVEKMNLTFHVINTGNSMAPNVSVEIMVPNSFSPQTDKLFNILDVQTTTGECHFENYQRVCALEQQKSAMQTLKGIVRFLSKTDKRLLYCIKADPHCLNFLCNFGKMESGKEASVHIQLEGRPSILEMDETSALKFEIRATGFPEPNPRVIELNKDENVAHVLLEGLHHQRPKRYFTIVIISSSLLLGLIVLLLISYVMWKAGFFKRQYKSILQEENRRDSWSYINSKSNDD
Sequence of Botulinum neurotoxin type A (Clostridium botulinum) (P0DPI0 whole entry, looked up): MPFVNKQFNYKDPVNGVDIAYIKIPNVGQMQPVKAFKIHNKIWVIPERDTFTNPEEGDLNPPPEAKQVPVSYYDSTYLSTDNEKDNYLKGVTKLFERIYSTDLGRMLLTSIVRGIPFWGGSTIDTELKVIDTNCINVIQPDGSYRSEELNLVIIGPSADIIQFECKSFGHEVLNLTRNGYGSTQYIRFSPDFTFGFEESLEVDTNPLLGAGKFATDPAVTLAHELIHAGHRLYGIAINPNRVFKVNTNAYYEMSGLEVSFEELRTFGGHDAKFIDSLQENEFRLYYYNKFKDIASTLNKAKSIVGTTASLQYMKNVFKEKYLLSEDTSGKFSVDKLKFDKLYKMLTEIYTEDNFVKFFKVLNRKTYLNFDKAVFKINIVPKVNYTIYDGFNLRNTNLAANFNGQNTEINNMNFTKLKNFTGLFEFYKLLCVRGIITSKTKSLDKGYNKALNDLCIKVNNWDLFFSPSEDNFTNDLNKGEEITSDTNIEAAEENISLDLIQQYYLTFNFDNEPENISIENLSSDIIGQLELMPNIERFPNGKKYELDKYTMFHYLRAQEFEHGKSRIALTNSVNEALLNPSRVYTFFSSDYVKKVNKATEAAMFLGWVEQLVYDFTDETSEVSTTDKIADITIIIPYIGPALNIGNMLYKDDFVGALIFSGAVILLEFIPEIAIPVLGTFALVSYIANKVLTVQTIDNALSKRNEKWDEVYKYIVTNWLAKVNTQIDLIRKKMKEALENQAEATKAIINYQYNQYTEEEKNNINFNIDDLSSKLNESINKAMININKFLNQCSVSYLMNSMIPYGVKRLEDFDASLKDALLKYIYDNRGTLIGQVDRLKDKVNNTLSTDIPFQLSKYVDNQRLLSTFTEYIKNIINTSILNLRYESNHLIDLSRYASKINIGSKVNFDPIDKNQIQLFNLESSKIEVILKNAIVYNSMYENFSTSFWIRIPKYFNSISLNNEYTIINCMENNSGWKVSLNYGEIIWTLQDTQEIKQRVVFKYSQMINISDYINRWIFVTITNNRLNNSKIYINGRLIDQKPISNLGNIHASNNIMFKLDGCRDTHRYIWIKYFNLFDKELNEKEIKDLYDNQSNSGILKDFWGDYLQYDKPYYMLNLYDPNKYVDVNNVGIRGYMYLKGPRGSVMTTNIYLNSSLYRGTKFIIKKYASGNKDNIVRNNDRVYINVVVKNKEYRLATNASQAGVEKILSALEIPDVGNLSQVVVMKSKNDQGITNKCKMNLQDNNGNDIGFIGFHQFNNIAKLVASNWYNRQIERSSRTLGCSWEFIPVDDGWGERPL

Structure (SMILES)	percent of DMSO control GFP [1]	GFP response vs DMSO [2]	percent response of DMSO control [3]	GFP response vs DMSO [4]	GFP response, % of DMSO [5]	double positive events [6]	vesicle binding response [6]	inhibition [7]	superoxide response (% of plate) [8]	aptamer binding inhibition [9]	response [10]	inhibition [11]	response [12]	binding (% of control) [13]	inhibition [14]	inhibition [15]	inhibition [16]	efflux inhibition (fraction of control) [17]	inhibition [18]	differentiation response [19]
CN1C[C@H](CNC(=O)OCc2ccccc2)C[C@@H]2c3cccc4c3c(cn4C)C[C@H]21	103% (inactive)	101% (inactive)	99% (inactive)	104% (inactive)	108% (inactive)	63.3%	365% (inactive)	-34.3% (inactive)	125% (inactive)	-1% (inactive)	13.7% (inactive)	-6.87% (inactive)	-0.08% (inactive)	110% (inactive)	-0.5% (inactive)	1.5% (inactive)	-7.6% (inactive)	0.04 (inactive)	-29% (inactive)	-6.96% (inactive)
O=c1c2ccccc2[se]n1-c1ccccc1	99.6% (inactive)	94.6% (inactive)	110% (inactive)	94.4% (inactive)	99.2% (inactive)	57.5%	111% (inactive)	15.4% (inactive)	120% (inactive)	5% (inactive)	12.7% (inactive)	116% (active)	-0.76% (inactive)	9.72% (active)	33.2% (active)	92.6% (active)	-9.3% (inactive)	37.3 (active)	5% (inactive)	0.41% (inactive)
C=C1[C@@H](C)[C@H]2[C@H](Cc3ccccc3)NC(=O)[C@]23OC(=O)/C=C/[C@H](O)CCC[C@@H](C)C/C=C/[C@H]3[C@@H]1O	106% (inactive)	102% (inactive)	106% (inactive)	114% (inactive)	119% (inactive)	62.1%	205% (inactive)	-2.82% (inactive)	102% (inactive)	4% (inactive)	36.2% (inactive)	-4.43% (inactive)	0.39% (inactive)	102% (inactive)	2% (inactive)	0.4% (inactive)	-2.5% (inactive)	-0.21 (inactive)	7% (inactive)	-4% (inactive)
CCOc1ccc(C2C(C#N)=C(N)Oc3c2c(=O)oc2ccccc32)cc1 (stereo not given)	104% (inactive)	99.6% (inactive)	102% (inactive)	102% (inactive)	101% (inactive)	59.3%	213% (inactive)	9.13% (inactive)	103% (inactive)	4% (inactive)	-0.19% (inactive)	22.7% (inactive)	-3.38% (inactive)	104% (inactive)	-0.4% (inactive)	0.3% (inactive)	0.5% (inactive)	-0.13 (inactive)	5% (inactive)	-23.2% (inactive)
C[N+]1(C)CCc2cc3c(cc2[C@H]1[C@@H]1OC(=O)c2c1ccc1c2OCO1)OCO3	105% (inactive) and 102% (inactive)	102% (inactive) and 108% (inactive)	104% (inactive) and 93.1% (inactive)	98% (inactive) and 90.1% (inactive)	100% (inactive) and 93.4% (inactive)	60.5% and 65.5%	128% (inactive) and 1190% (inactive)	5.61% (inactive) and 11% (inactive)	93.4% (inactive) and 102% (inactive)	-1% (inactive) and 5% (inactive)	-0.95% (inactive) and -3.71% (inactive)	55.1% (active) and -7.04% (inactive)	-7.78% (inactive) and 0.91% (inactive)	101% (inactive) and 97.9% (inactive)	-0.6% (inactive) and -2.3% (inactive)	-1% (inactive) and -0.6% (inactive)	1% (inactive) and -2.4% (inactive)	0.115 (inactive) and -0.1 (inactive)	24% (inactive) and -3% (inactive)	-10.4% (inactive) and 1.22% (inactive)
CC12CN3CC(C)(CN(C1)C3c1cccs1)C2=O (stereo not given)	101% (inactive)	99.3% (inactive)	109% (inactive)	97.3% (inactive)	107% (inactive)	63%	181% (inactive)	-9.79% (inactive)	102% (inactive)	4% (inactive)	-0.2% (inactive)	-2.92% (inactive)	-1.09% (inactive)	99.3% (inactive)	-2.3% (inactive)	-0.1% (inactive)	-4.2% (inactive)	0.05 (inactive)	6% (inactive)	-7.57% (inactive)
CC1CCC[C@H](O)CCCCCc2cc(O)cc(O)c2C(=O)O1 (stereo not given in full)	102% (inactive)	99.7% (inactive)	106% (inactive)	114% (inactive)	109% (inactive)	62.7%	174% (inactive)	19% (inactive)	111% (inactive)	-3% (inactive)	-2.64% (inactive)	-18.8% (inactive)	6.16% (inactive)	106% (inactive)	-0.6% (inactive)	0.6% (inactive)	-2.4% (inactive)	0.69 (active)	-7% (inactive)	-4.57% (inactive)
C[C@@]1(CO)[C@H](O)CC[C@@]2(C)[C@H]1CC[C@H]1C[C@@H]3C[C@@]12CC[C@]3(O)CO	105% (inactive)	106% (inactive)	102% (inactive)	103% (inactive)	99.3% (inactive)	62.9%	225% (inactive)	17.7% (inactive)	102% (inactive)	0% (inactive)	0.18% (inactive)	54.5% (active)	3.03% (inactive)	100% (inactive)	4.1% (inactive)	1% (inactive)	-0.5% (inactive)	-0.04 (inactive)	6% (inactive)	-1.65% (inactive)
